Drawing on PubChem BioAssay (EPA / NIEHS), this text covers outcome and AC50 for 28 compounds.

The source made the active and inactive calls. How the source made its calls: active means hit-call score of the fitted dose curve at least 0.9, where 1 is the maximum; inactive means score below 0.9.

Test [1] is described as follows: ATG_PBREM_CIS: Attagene CIS-FACTORIAL HepG2 Assay for human Phenobarbital-responsive Enhancer Module (PBREM) (AID 2282955). Particulars: HepG2 PBREM cis-reporter, Attagene multiplexed transcription; actives raise or lower the signal. In short, it runs like this:
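HepG2, transient MRTU transfection, 24 h dosing; RNA → oligo(dT) RT → PCR → 6-FAM extension → HpaI → CE. Bidirectional fit vs DMSO.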

Test [2] addresses Paired box protein Pax-6 (Homo sapiens) (UniProt P26367). Nature of the test: ATG_Pax6_CIS: Attagene CIS-FACTORIAL HepG2 Assay for human Paired Box 6 (PAX6) (AID 2282956). Particulars: HepG2 CIS-FACTORIAL PAX6 reporter transcription, RNA readout; actives raise or lower the signal. The procedure, abridged: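 HepG2 cells transiently transfected with multiplexed cis-promoter reporter units (endogenous TF activity) were dosed for 24 h. Reporter mRNA was quantified by RT-PCR, 6-FAM labeling, HpaI digestion and capillary electrophoresis; bidirectional fitting versus DMSO baseline.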

Test [3] in a line: ATG_PXRE_CIS: Attagene CIS-FACTORIAL HepG2 Assay for human Pregnane X Receptor Element (PXRE) (AID 2282957). Particulars: HepG2 Attagene CIS-FACTORIAL PXRE reporter, mRNA; actives raise or lower the signal. In short, it runs like this: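 Multiplexed cis-reporter assay in transiently transfected human HepG2 cells; 24 h chemical exposure. Reporter transcripts quantified by RT-PCR with fluorescent labeling and capillary electrophoresis.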

Test [4] can be described thus: ATG_PPRE_CIS: Attagene CIS-FACTORIAL HepG2 Assay for human Peroxisome Proliferator-activated Response Element (PPRE) (AID 2282958). As to conditions: HepG2 PPRE cis-element reporter, Attagene transcription factor profiling; actives raise or lower the signal. In short, it runs like this: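 Transcript-level reporter induction in transfected HepG2 cells after 24 h chemical exposure, quantified by fluorescence from RT-PCR products separated by capillary electrophoresis.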

Test [5] can be described thus: ATG_RORE_CIS: Attagene CIS-FACTORIAL HepG2 Assay for human RAR-related Orphan Receptor Element (RORE) (AID 2282959). As to conditions: HepG2 Attagene cis-factorial RORE reporter, mRNA; actives raise or lower the signal. The procedure, abridged: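 Multiplexed reporter assay measuring mRNA induction from a cis promoter element in transiently transfected HepG2 cells after 24 h treatment. Detection via RT-PCR and capillary electrophoresis fluorescence; DMSO serves as baseline.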

The nature of test [6]: ATG_Sox_CIS: Attagene CIS-FACTORIAL HepG2 Assay for human SRY-box transcription factor (SOX) (AID 2282960). Particulars: HepG2 Attagene cis-factorial SOX reporter, mRNA; actives raise or lower the signal. In short, it runs like this:
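Cells were transfected with reporter constructs under cis-regulatory promoters, then exposed to chemicals for 24 h. Reporter transcripts were quantified by fluorescence after RT-PCR and capillary electrophoresis; activity was fitted in both directions against DMSO.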

For test [7], the target named is Transcription factor Sp1 (Homo sapiens) (UniProt P08047). Nature of the test: ATG_Sp1_CIS: Attagene CIS-FACTORIAL HepG2 Assay for human Specificity Protein 1 (Sp1) (AID 2282961). As to conditions: HepG2 Sp1 cis-reporter transcription, actives raise or lower the signal. The procedure, abridged:
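Measures mRNA induction of an Sp1-linked reporter in HepG2 cells 24 h post-dosing. Multiplexed reporters read by RT-PCR and capillary electrophoresis; DMSO serves as negative control and baseline.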

Test [8] can be described thus: ATG_SREBP_CIS: Attagene CIS-FACTORIAL HepG2 Assay for human Sterol Regulatory Element Binding (SREBP) (AID 2282962). As to conditions: HepG2 Attagene cis-factorial SREBP reporter, mRNA; actives raise or lower the signal. In short, it runs like this:
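HepG2 cells transiently transfected with multiplexed cis-element reporter units report endogenous transcription factor activity. After 24 h of chemical exposure, reporter mRNA was quantified by RT-PCR, 6-FAM labelling, HpaI digestion and capillary electrophoresis; bidirectional fits used DMSO as baseline.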

Test [9] is described as follows: ATG_TA_CIS: Attagene CIS-FACTORIAL HepG2 Assay for human TA Basal Promoter (AID 2282964). As to conditions: HepG2 Attagene CIS-factorial TA basal promoter reporter; actives raise or lower the signal. The procedure, abridged: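 HepG2 cells transiently transfected with multiplexed cis-promoter reporter units, dosed 24 h. Reporter mRNA measured by RT-PCR, 6-FAM labelling, HpaI digestion and capillary electrophoresis; bidirectional fit versus DMSO baseline, serving as background control.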

Test [10] concerns the target Signal transducer and activator of transcription 3 (Homo sapiens) (UniProt P40763). Nature of the test: ATG_STAT3_CIS: Attagene CIS-FACTORIAL HepG2 Assay for human Signal Transducer and Activator of Transcription 3 (STAT3) (AID 2282963). As to conditions: HepG2, Attagene cis-factorial STAT3 reporter transcription; actives raise or lower the signal. The procedure, abridged:
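HepG2 cells transiently transfected with multiple cis-element-driven reporter units report endogenous transcription factor activity. After 24 h compound exposure, reporter mRNA is measured by RT-PCR, 6-FAM labelling, HpaI digestion and capillary electrophoresis. Fitted bidirectionally versus DMSO.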

Chain of Signal transducer and activator of transcription 3 (Homo sapiens) (P40763 whole entry, looked up): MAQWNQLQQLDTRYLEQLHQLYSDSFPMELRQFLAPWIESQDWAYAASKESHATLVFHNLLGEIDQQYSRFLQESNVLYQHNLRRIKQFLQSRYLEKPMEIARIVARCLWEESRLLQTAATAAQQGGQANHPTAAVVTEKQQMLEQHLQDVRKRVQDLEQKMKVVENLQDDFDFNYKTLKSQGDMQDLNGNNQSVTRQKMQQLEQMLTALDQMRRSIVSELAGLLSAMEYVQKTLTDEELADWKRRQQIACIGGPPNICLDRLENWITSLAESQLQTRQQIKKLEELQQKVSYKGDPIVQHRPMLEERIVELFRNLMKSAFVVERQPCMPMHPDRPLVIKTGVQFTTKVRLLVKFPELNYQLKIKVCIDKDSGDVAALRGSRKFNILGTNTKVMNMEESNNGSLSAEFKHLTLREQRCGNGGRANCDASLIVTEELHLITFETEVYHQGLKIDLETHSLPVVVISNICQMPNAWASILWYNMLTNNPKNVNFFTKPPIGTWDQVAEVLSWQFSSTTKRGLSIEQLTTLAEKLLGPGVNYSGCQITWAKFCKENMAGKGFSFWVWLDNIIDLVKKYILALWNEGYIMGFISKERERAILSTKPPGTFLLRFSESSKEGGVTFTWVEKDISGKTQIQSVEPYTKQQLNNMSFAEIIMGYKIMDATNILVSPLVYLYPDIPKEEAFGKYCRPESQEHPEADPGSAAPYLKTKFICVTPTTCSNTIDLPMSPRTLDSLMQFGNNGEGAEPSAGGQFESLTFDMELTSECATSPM
Chain of Transcription factor Sp1 (Homo sapiens) (P08047 whole entry, looked up): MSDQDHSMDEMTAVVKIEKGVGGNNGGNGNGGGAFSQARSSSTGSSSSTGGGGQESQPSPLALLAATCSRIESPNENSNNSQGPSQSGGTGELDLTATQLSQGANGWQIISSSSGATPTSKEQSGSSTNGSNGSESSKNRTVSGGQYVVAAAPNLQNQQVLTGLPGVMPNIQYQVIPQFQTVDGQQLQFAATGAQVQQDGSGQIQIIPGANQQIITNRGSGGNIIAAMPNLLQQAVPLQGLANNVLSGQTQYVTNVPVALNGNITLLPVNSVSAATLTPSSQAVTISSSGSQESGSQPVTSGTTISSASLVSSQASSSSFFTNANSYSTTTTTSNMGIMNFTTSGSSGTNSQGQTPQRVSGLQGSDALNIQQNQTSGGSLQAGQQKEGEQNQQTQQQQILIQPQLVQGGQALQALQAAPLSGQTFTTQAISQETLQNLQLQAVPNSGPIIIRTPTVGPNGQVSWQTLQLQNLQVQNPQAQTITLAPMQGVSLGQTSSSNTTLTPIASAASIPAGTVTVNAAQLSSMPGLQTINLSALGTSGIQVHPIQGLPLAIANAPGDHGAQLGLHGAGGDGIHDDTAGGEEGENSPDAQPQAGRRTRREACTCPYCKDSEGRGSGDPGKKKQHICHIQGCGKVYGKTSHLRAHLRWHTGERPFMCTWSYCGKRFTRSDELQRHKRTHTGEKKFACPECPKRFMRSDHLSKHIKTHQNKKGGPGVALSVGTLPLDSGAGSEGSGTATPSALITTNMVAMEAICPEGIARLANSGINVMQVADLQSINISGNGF
Chain of Paired box protein Pax-6 (Homo sapiens) (P26367 whole entry, looked up): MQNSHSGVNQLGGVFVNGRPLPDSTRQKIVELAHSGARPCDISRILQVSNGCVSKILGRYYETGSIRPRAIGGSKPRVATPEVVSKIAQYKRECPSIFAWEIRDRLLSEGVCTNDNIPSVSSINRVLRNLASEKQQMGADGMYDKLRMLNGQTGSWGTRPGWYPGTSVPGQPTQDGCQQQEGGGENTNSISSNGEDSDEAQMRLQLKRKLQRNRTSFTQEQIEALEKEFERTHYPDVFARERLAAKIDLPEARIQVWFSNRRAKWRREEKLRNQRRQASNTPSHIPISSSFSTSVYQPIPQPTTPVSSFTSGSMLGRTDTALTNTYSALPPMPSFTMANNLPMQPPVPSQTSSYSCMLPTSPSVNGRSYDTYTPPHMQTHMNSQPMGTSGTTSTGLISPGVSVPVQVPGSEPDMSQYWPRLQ

In general, AC50 refers to the concentration at which the activity in the assay is half-maximal. In the case of `CCn1c2ccccc2c2ccccc21`, the outcome in test [1], in [2], in [4], in [5], in [6] and in [9] was inactive. Moreover, the AC50 was 26.2 µM (active) in test [3], 167 µM (active) in test [7] and 153 µM (active) in test [8].
For the compound `OC(O)C(F)(F)C(F)(F)F`, the result in [1], in test [2], in [3], in [4], in test [5] and in test [6] was inactive. In addition, the compound was called inactive in [7], in test [8] and in test [9].
As to `O=C(c1ccccc1)c1ccc(O)cc1O`, the result in test [1], in test [2], in test [4], in test [5], in test [6] and in test [8] was inactive. The compound was classed as inactive in test [9].
For `CCc1ccc(C)nc1`, the outcome in [1], in test [2], in test [4], in [5], in test [6] and in test [7] was inactive. In addition, the compound was classed as inactive in test [8] and in test [9].
For `OCC(F)(F)C(F)(F)C(F)(F)CO`, the result in test [1], in test [2], in test [4], in test [5], in test [6] and in test [7] was inactive. Moreover, the outcome in test [8], in test [10] and in test [9] was inactive.
As to `Cc1cccc(C)n1`, the result in test [1], in test [2], in test [4], in test [5], in test [6] and in test [7] was inactive. Further, the call in test [8], in [10] and in [9] was inactive.
As for `CSc1ccc(Cl)cc1`, the result in [1], in [2], in test [4], in test [5], in test [6] and in test [7] was inactive. In addition, the result in test [8] and in test [9] was inactive.
As for `NCC(F)(F)C(F)(F)C(F)(F)C(F)(F)C(F)(F)C(F)(F)F`, the outcome in test [1], in test [2], in test [4], in test [5], in test [6] and in [7] was inactive. For the same compound, the compound was called inactive in [8], in test [10] and in test [9].
With `CC(C)(C)C(=O)C1C(=O)c2ccccc2C1=O`, the AC50 was 27.8 µM (active) in test [1] and 59.7 µM (active) in test [4]. Also, the compound was classed as inactive in test [2], in [5], in test [6], in test [7], in [8] and in [10]. For the same compound, in test [9], the compound was classed as inactive.
For the compound `C=CC(=O)OCCC(F)(F)C(F)(F)C(F)(F)C(F)(F)F`, the outcome in [1], in [2], in test [4], in [5], in test [6] and in test [7] was inactive. Moreover, the compound was classed as inactive in test [8] and in [9].
Turning to `O=C1C=CC(=O)N1c1ccccc1`, the outcome in test [1], in test [2], in [4], in [5], in test [6] and in test [8] was inactive. The outcome in [10] and in test [9] was inactive.
In the case of `CC1CCCCC1`, the result in test [1], in test [2], in test [4], in test [5], in test [6] and in test [7] was inactive. Also, the call in test [8] and in test [9] was inactive.
Turning to `Cc1ccc2c(c1)OCC(=O)CO2`, the outcome in [1], in test [2], in test [4], in test [5], in test [6] and in test [8] was inactive. For the same compound, the call in [10] and in test [9] was inactive.
As to `Cc1ccc(S(=O)(=O)C(I)I)cc1`, the outcome in test [1], in test [5], in test [6] and in [9] was inactive. Besides, the AC50 was 14.9 µM (active) in test [2]; 62.5 µM (active) in [4]; 9.07 µM (active) in test [7]; 4.34 µM (active) in test [8]; 7.8 µM (active) in test [10].
Consider `CCCCOC(=O)C(C)O` (stereo not given), for which the outcome in test [1], in test [2], in test [4], in test [5], in [6] and in [8] was inactive. The compound was classed as inactive in test [9].
As for `FC(F)(F)C(F)(F)C(F)(F)C(F)(F)C(F)(F)C(F)(F)C(F)(F)CCI`, the outcome in test [1], in test [2], in test [4], in test [5], in test [6] and in [8] was inactive. The compound was called inactive in test [9].
Take `CCOC(=O)C1CC(=O)C(=C(O)C2CC2)C(=O)C1` (stereo not given): the result in [1], in test [2], in test [4], in [5], in [6] and in test [7] was inactive. Further, the compound was classed as inactive in test [8], in test [10] and in test [9].
On to `CO[Si](CCCOCC1CO1)(OC)OC` (stereo not given), for which the outcome in [1], in test [2], in [4], in test [5], in test [6] and in test [7] was inactive. In addition, the result in test [8], in test [10] and in [9] was inactive.
As to `C#CC(O)CCC` (stereo not given), the result in [1], in test [2], in [4], in test [5], in test [6] and in [8] was inactive. Moreover, the result in [10] and in test [9] was inactive.
As to `CCOCN(C(=O)CS(=O)(=O)O)c1c(C)cccc1CC`, the outcome in [1], in test [2], in [4], in test [5], in [6] and in test [8] was inactive. In addition, the compound was called inactive in test [10] and in test [9].
For the compound `NC(O)(C(F)(F)F)C(F)(F)F`, the outcome in [1], in [2], in [4], in test [5], in [6] and in [7] was inactive. For the same compound, the call in [8], in test [10] and in [9] was inactive.
Regarding `CCCCCCCCCCCC(=O)Cl`, the outcome in test [1], in [2], in test [5], in [6], in [7] and in [10] was inactive. In addition, in [9], the compound was called inactive. The values for the AC50 in [4] and in test [8] were 49.9 µM (active) and 41.2 µM (active), respectively.
For the compound `OCC(O)CC(F)(F)C(F)(F)C(F)(F)C(F)(F)F` (stereo not given), the result in test [1], in test [2], in test [4], in [5], in [6] and in test [7] was inactive. The outcome in test [8], in [10] and in test [9] was inactive.
For `Cc1cc(=O)[nH]c(C(C)C)n1`, the outcome in test [1], in [2], in [4], in [5], in test [6] and in [8] was inactive. In addition, in test [9], the outcome was inactive.
Take `CCCCCCCC/C=C\CCCCCCCC(=O)OCC(O)CO` (stereo not given): the result in [1], in test [3], in test [4], in test [5], in test [6] and in [7] was inactive. Also, the compound was classed as inactive in [8], in [10] and in [9].
In the case of `CCOC(=O)CC(=O)C(F)(F)C(F)(F)F`, the result in [1], in test [2], in test [4], in [5], in [6] and in test [7] was inactive. The result in [8], in [10] and in [9] was inactive.
For the compound `CC1=CC2C3C=CC(C3)C2C1C` (stereo not given), the result in [1], in test [2], in [4], in [5], in test [6] and in [8] was inactive. Moreover, the compound was classed as inactive in test [10] and in test [9].
With `CCc1cccc(C)c1N(C(=O)C(=O)O)C(C)COC` (stereo not given), the result in test [1], in test [2], in test [4], in test [5], in test [6] and in test [7] was inactive. Moreover, the compound was called inactive in test [8], in test [10] and in [9].
